According to PubChem BioAssay (NCI):
About 79,000 compounds went through this panel and 15% of them were active in at least one assay; those are over-represented in the sample as a whole. The source made the active and inactive calls. Rule as the data show it: active = growth inhibition above about 70%; inactive = the rest.

Legend:
[1] = NCI Yeast Anticancer Drug Screen. Data for the rad50 strain (AID 155);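 also: 0% = growth of vehicle-only cultures of the same strain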; conditions: S. cerevisiae rad50 strain growth inhibition, stronger effect = higher value
Method in brief: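 Genetically altered yeast (DNA repair pathway); compound treatment; growth inhibition vs vehicle ctrl.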

[2] = NCI Yeast Anticancer Drug Screen. Data for the mec2-1 strain (AID 157); conditions: S. cerevisiae mec2-1 strain, stronger effect = higher value
Method in brief: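 Growth inhibition is read against vehicle-treated controls after compound exposure of the mec2-1 yeast strain, which is defective in DNA damage repair or cell cycle control.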

[3] = NCI Yeast Anticancer Drug Screen. Data for the sgs1 mgt1 strain (AID 161);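 also: 0% = growth of cultures given vehicle only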; conditions: S. cerevisiae sgs1 mgt1 strain, stronger effect = higher value
Method in brief: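 Yeast cells carrying a defined DNA-repair defect were exposed to test compounds. Growth inhibition was measured relative to vehicle-treated controls.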

[4] = NCI Yeast Anticancer Drug Screen. Data for the cln2 rad14 strain (AID 165);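 also: 0% = growth equal to vehicle treated cultures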; conditions: S. cerevisiae cln2 rad14 strain, stronger effect = higher value
Method in brief: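 Growth inhibition, relative to vehicle-treated controls, is the read-out. The test organism is a yeast strain with defined genetic alterations, cln2 rad14.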

[5] = NCI Yeast Anticancer Drug Screen. Data for the bub3 strain (AID 167); conditions: S. cerevisiae bub3 mutant strain, stronger effect = higher value
Method in brief: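 Yeast carrying a defined mutation is treated with each compound, and growth is compared with that of vehicle-exposed cells to give inhibition.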

[6] = NCI Yeast Anticancer Drug Screen. Data for the mlh1 rad18 strain (AID 175); conditions: S. cerevisiae mlh1 rad18 strain growth inhibition, stronger effect = higher value
Method in brief: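 Cells of a genetically altered yeast strain, deficient in DNA damage repair, were treated with compound. Their growth was then compared with that of vehicle-treated cultures to give inhibition.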

[7] = at 5.0 µM (retest, dose inferred, filed as 0.5)
[8] = at 50.0 µM (retest, dose inferred, filed as 5.0)

Measured: growth inhibition

Nc1nc(N)c(-c2ccc(Cl)c(Cl)c2)c(COc2cccc(CNS(=O)(=O)c3ccc(S(=O)(=O)F)cc3)c2)n1
inactive: [1]; [7] 3% | [1]; [8] 57% | [1]; at 50.0 µM 51.1% | [2]; [7] -3% | [2]; at 50.0 µM 49.5% | [3]; [7] -2% | [3]; [8] 65% | [3]; at 50.0 µM 58% | [4]; [7] -4% | [4]; [8] 40% | [4]; at 50.0 µM 54.8% | [5]; [7] -3% | [5]; [8] 68% | [5]; at 50.0 µM 48.8% | [6]; [7] 4% | [6]; at 50.0 µM 47%
active: [2]; [8] 86% | [6]; [8] 80%

C/C(=N\N=C(/[Se])N1CCC(C)CC1)c1ccccn1
active: [1]; [8] 94% | [1]; at 50.0 µM 94.5% | [2]; [8] 91% | [2]; at 50.0 µM 96% | [3]; [8] 71% | [3]; at 50.0 µM 99.2% | [5]; at 50.0 µM 84.5% | [6]; [8] 76% | [6]; at 50.0 µM 98%
inactive: [1]; [7] 27% | [2]; [7] 24% | [3]; [7] 9% | [4]; [7] 4% | [4]; [8] -9% | [4]; at 50.0 µM 47% | [5]; [7] 6% | [5]; [8] 20% | [6]; [7] 4%

NC(=O)c1cc([N+](=O)[O-])c(Cl)c([N+](=O)[O-])c1
active: [1]; [8] 89% | [1]; at 50.0 µM 88.2% | [2]; [8] 84% | [2]; at 50.0 µM 86.3% | [3]; [8] 98% | [3]; at 50.0 µM 89% | [4]; [8] 97% | [5]; [8] 97% | [5]; at 50.0 µM 88.5% | [6]; [8] 85% | [6]; at 50.0 µM 88.7%
inactive: [1]; [7] 50% | [2]; [7] 62% | [3]; [7] 38% | [4]; [7] 36% | [4]; at 50.0 µM 56.5% | [5]; [7] 49% | [6]; [7] 57%

COC1OC(CO)C(O)C(O)[CH]1[Hg][Cl] (stereo not given)
active: [1]; [7] 99% | [1]; [8] 99% | [1]; at 50.0 µM 99% | [2]; [7] 99% | [2]; [8] 99% | [2]; at 50.0 µM 99% | [3]; [7] 100% | [3]; [8] 100% | [3]; at 50.0 µM 99% | [4]; [7] 99% | [4]; [8] 99% | [4]; at 50.0 µM 99.2% | [5]; [7] 99% | [5]; [8] 99% | [5]; at 50.0 µM 98.8% | [6]; [7] 99% | [6]; [8] 99% | [6]; at 50.0 µM 98.8%

CC(=O)OCC1(N2CCCC2)CCCCC1
inactive: [1]; [7] -3% | [1]; [8] 2% | [1]; at 50.0 µM 5.05% | [2]; [7] 2% | [2]; [8] -3% | [2]; at 50.0 µM 5.35% | [3]; [7] -3% | [3]; [8] 16% | [3]; at 50.0 µM 43.4% | [4]; [7] -5% | [4]; [8] -17% | [4]; at 50.0 µM 0.45% | [5]; [7] -10% | [5]; [8] -10% | [5]; at 50.0 µM 23.6% | [6]; [7] -16% | [6]; [8] -6% | [6]; at 50.0 µM -16.6%

CC(=O)OC1CCC2C3CCC4C(F)C(=O)C(F)(F)CC4(C)C3CCC12C (stereo not given)
inactive: [1]; [7] 2% | [1]; at 50.0 µM 49% | [2]; [7] -12% | [2]; at 50.0 µM 5.6% | [3]; [7] -2% | [3]; at 50.0 µM 63.5% | [4]; [7] -3% | [4]; [8] 46% | [4]; at 50.0 µM 63% | [5]; [7] -1% | [5]; [8] 60% | [5]; at 50.0 µM 8.95% | [6]; [7] 0% | [6]; at 50.0 µM 12.7%
active: [1]; [8] 78% | [2]; [8] 93% | [3]; [8] 91% | [6]; [8] 90%

C[C@@H](O)[C@H]1/C=C/C=C\C(=O)O[C@@H]2C[C@H]3O[C@@H]4[C@@H]5OC5(C)CCC4(COC(=O)[C@H]4O[C@]4(C)[C@@H](O)CO1)[C@]2(C)[C@]31CO1 (stereo not given in full)
active: [1]; [8] 95% | [1]; at 50.0 µM 91.4% | [2]; [8] 87% | [2]; at 50.0 µM 92.5% | [3]; [8] 96% | [3]; at 50.0 µM 92% | [4]; [8] 96% | [4]; at 50.0 µM 90.4% | [5]; [8] 93% | [5]; at 50.0 µM 91% | [6]; [8] 97% | [6]; at 50.0 µM 90.2%
inactive: [1]; [7] 26% | [2]; [7] 24% | [3]; [7] 44% | [4]; [7] 42% | [5]; [7] 31% | [6]; [7] 28%

Oc1c(Cl)c(Cl)cc(Cl)c1Cc1c(Cl)cc(Cl)c(Cl)c1[O][Pb]([c]1ccccc1)([c]1ccccc1)[c]1ccccc1
active: [1]; [7] 99% | [1]; [8] 87% | [1]; at 50.0 µM 99.5% | [2]; [7] 99% | [2]; [8] 90% | [2]; at 50.0 µM 99.5% | [3]; [7] 99% | [3]; [8] 89% | [3]; at 50.0 µM 99.7% | [4]; [7] 99% | [4]; [8] 87% | [4]; at 50.0 µM 99% | [5]; [7] 99% | [5]; [8] 89% | [5]; at 50.0 µM 99.3% | [6]; [7] 99% | [6]; [8] 87% | [6]; at 50.0 µM 99.5%

[Se]C1=NCCN1
inactive: [1]; [7] 6% | [1]; [8] 53% | [2]; [7] 7% | [2]; [8] 34% | [3]; [7] 3% | [3]; [8] 39% | [4]; [7] 6% | [4]; [8] 48% | [5]; [7] 4% | [6]; [7] 6%
active: [1]; at 50.0 µM 94.6% | [2]; at 50.0 µM 92.3% | [3]; at 50.0 µM 95.6% | [4]; at 50.0 µM 77.8% | [5]; [8] 96% | [5]; at 50.0 µM 84% | [6]; [8] 89% | [6]; at 50.0 µM 92.2%

CC(C)CC(C)(c1ccc(O)cc1)c1ccc(O)cc1
inactive: [6]; [7] 68%
active: [1]; [7] 81% | [1]; [8] 98% | [1]; at 50.0 µM 92% | [2]; [7] 78% | [2]; [8] 99% | [2]; at 50.0 µM 93.5% | [3]; [7] 99% | [3]; [8] 99% | [3]; at 50.0 µM 93.8% | [4]; [7] 80% | [4]; [8] 99% | [4]; at 50.0 µM 92.6% | [5]; [7] 98% | [5]; [8] 99% | [5]; at 50.0 µM 92.2% | [6]; [8] 99% | [6]; at 50.0 µM 92.3%
